Data as given in PubChem BioAssay (EPA / NIEHS).
Several values for one entry are separate records, joined by “and”; a condition that tells them apart may be missing. Equal values may be shown once. Results filed as inconclusive are left out. Some structures have more than one record in an assay (separate samples or runs), and their calls can disagree. Activity calls are given as the source filed them. How the source made its calls, unless noted: active means hit-call score of the fitted dose curve at least 0.9, where 1 is the maximum; inactive means score below 0.9.

Experiments:
[1] = read-out: Interferon-inducible T-cell alpha chemoattractant (ITAC), CXCL11 (gene 6373); test: BSK_BE3C_ITAC: BioMAP Diversity Plus: BE3C Assay for Interferon-inducible T-cell alpha chemoattractant (ITAC) Biomarker Activity (AID 2284279); details: primary human bronchial epithelial cells
Outline: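 ELISA for I-TAC in primary human bronchial epithelial cultures 24 h post-treatment, fitted relative to DMSO baseline in positive direction. Cytotoxicity checked in parallel cultures by sulforhodamine B protein staining.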

[2] = read-out: Interleukin-8 (IL8), CXCL8 (gene 3576); test: BSK_BE3C_IL8: BioMAP Diversity Plus: BE3C Assay for Interleukin-8 (IL8) Biomarker Activity (AID 2284280); details: primary human bronchial epithelial cells
Outline: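 IL-8 signal gain, normalised to DMSO vehicle, was scored after a 24 h chemical exposure of primary human bronchial epithelial cells, with detection by ELISA.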

[3] = read-out: Epidermal growth factor receptor (EGFR), EGFR (gene 1956); test: BSK_BE3C_EGFR: BioMAP Diversity Plus: BE3C Assay for Epidermal growth factor receptor (EGFR) Biomarker Activity (AID 2284281); details: primary human bronchial epithelial cells
Outline: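 Compound is added to human bronchial epithelial cells, cells incubate 24 h, then EGFR is detected by ELISA. Values reflect positive-direction fitting relative to DMSO.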

[4] = read-out: KRT18 (gene 3875); test: BSK_BE3C_Keratin818: BioMAP Diversity Plus: BE3C Assay for Keratin 818 Biomarker Activity (AID 2284282); details: primary human bronchial epithelial cells
Outline: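 Human primary bronchial epithelial cells in the BE3C system were exposed to test chemical for 24 h, then Keratin 8/18 was quantified by ELISA. Activity was fitted in the positive direction against DMSO as negative control and baseline.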

[5] = read-out: Matrix Metallopeptidase 9 (MMP9), MMP9 (gene 4318); test: BSK_BE3C_MMP9: BioMAP Diversity Plus: BE3C Assay for Matrix Metallopeptidase 9 (MMP9) Biomarker Activity (AID 2284283); details: primary human bronchial epithelial cells
Outline: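 Human primary bronchial epithelial cells in the BE3C system were dosed with compound for 24 h. MMP-9 was measured by ELISA, and the positive-direction response was fitted relative to DMSO as baseline. Parallel SRB staining gauged cytotoxicity.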

[6] = read-out: Plasminogen activator inhibitor-1 (PAI1), SERPINE1 (gene 5054); test: BSK_CASM3C_PAI1: BioMAP Diversity Plus: CASM3C Assay for Plasminogen activator inhibitor-1 (PAI1) Biomarker Activity (AID 2284284); details: primary human coronary artery smooth muscle cells;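 further: PAI-1 protein level measured by ELISA 24 h after dosing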
[7] = read-out: Monocyte Chemoattractant Protein-1 (MCP1), CCL2 (gene 6347); test: BSK_hDFCGF_MCP1: BioMAP Diversity Plus: hDFCGF Assay for Monocyte Chemoattractant Protein-1 (MCP1) Biomarker Activity (AID 2284285); details: primary human foreskin fibroblasts
Outline: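 Human foreskin fibroblasts (hDFCGF system) were exposed to compound and secreted MCP-1 was measured by ELISA after 24 hours. Activity was fitted relative to DMSO. Cytotoxicity was checked by SRB total-protein staining in parallel cultures.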

[8] = read-out: Intercellular Adhesion Molecule 1 (ICAM1), ICAM1 (gene 3383); test: BSK_hDFCGF_ICAM1: BioMAP Diversity Plus: hDFCGF Assay for Intercellular Adhesion Molecule 1 (ICAM1) Biomarker Activity (AID 2284287); details: primary human foreskin fibroblasts
Outline: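 Primary human foreskin fibroblasts (hDFCGF system) dosed with chemical; ICAM-1 quantified by ELISA at 24 h relative to DMSO. Parallel SRB total-protein staining to assess overt cytotoxicity.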

[9] = read-out: TIMP metallopeptidase inhibitor 2 (TIMP2), TIMP2 (gene 7077); test: BSK_hDFCGF_TIMP2: BioMAP Diversity Plus: hDFCGF Assay for TIMP metallopeptidase inhibitor 2 (TIMP2) Biomarker Activity (AID 2284289); details: primary human foreskin fibroblasts
Outline: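 Primary human foreskin fibroblasts in the hDFCGF system, dosed for 24 h; TIMP-2 level measured by ELISA, fitted in the positive direction against DMSO; cytotoxicity checked in parallel by sulforhodamine B total protein staining.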

[10] = read-out: CD69, CD69 (gene 969); test: BSK_LPS_CD69: BioMAP Diversity Plus: LPS Assay for CD69 Biomarker Activity (AID 2284303); details: primary human HUVEC with PBMC
Outline: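 Human umbilical vein endothelial cells co-cultured with PBMC under LPS stimulation, chemical exposure 24 h; cell-surface CD69 measured by ELISA and fitted in the positive direction versus DMSO.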

[11] = IUF_NPC2c_oligodendrocyte_migration_120hr: Leibniz Research Institute for Environmental Medicine (IUF) 120-hour Neural Progenitor Cell Migration Assay for Oligodendrocyte Migration (NPC2c) (AID 2284297);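 further: O4-positive oligodendrocyte migration distance divided by radial glia migration distance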
Outline: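 Human fetal cortex-derived neural progenitor spheres (0.3 mm) were plated on poly-D-lysine/laminin in N2 differentiation medium and exposed to 7 concentrations for 120 h, with half-medium renewal at day 3. Oligodendrocyte migration distance was normalized to radial glia migration, relative to DMSO.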

[12] = IUF_NPC2a_radial_glia_migration_120hr: Leibniz Research Institute for Environmental Medicine (IUF) 120-hour Neural Progenitor Cell Migration Assay for Radial Glia Migration (NPC2a) (AID 2284298)
Outline: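 Single 0.3 mm primary human fetal-cortex (GW 16-19) NPC spheres were plated on poly-D-lysine/laminin in N2 differentiation medium and exposed from day 0 for 120 h, half-medium refreshed day 3. Migration distance came from Hoechst nuclei-density imaging, relative to DMSO.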

[13] = IUF_NPC2a_radial_glia_migration_72hr: Leibniz Research Institute for Environmental Medicine (IUF) 72-hour Neural Progenitor Cell Migration Assay for Radial Glia Migration (NPC2a) (AID 2284299)
Outline: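 Human fetal cortex (GW 16-19) neural progenitor spheres, 0.3 mm, plated on poly-D-lysine/laminin in N2 differentiation medium with compound from day 0. Radial glia migration distance (um, sphere core edge to migration edge) measured manually in four directions on 72 h brightfield images; well mean used.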

[14] = IUF_NPC2b_neuronal_migration_120hr: Leibniz Research Institute for Environmental Medicine (IUF) 120-hour Neural Progenitor Cell Migration Assay for Neuron Migration (NPC2b) (AID 2284300)
Outline: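 Primary human fetal cortex neural progenitor spheres (0.3 mm) plated on poly-D-lysine/laminin in N2 differentiation medium, exposed 120 h with half-medium refresh at day 3. TUBB3-stained neuron distance from sphere core, normalized to radial glia migration, versus DMSO.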

[15] = IUF_NPC3_neuronal_differentiation_120hr: Leibniz Research Institute for Environmental Medicine (IUF) 120-hour Neuronal Differentiation Assay (NPC3) (AID 2284301)
Outline: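 Single 0.3 mm neurospheres from human fetal cortex were plated in differentiation medium containing test compound. Medium was half-replaced on day 3. After 120 h cells were fixed, immunostained and imaged, and neuronal fraction was scored against DMSO control.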

[16] = IUF_NPC4_neurite_length_120hr: Leibniz Research Institute for Environmental Medicine (IUF) 120-hour Neuronal Morphology Assay for Neurite Length (NPC4) (AID 2284302)
Outline: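 Read-out is mean neurite length in µm of TUBB3-positive neurons, skeletonized from high-content fluorescence images after 120 h. Single 0.3 mm primary human neural progenitor spheres differentiated on poly-D-lysine/laminin under continuous compound exposure; DMSO was baseline.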

[17] = IUF_NPC5_oligodendrocyte_differentiation_120hr: Leibniz Research Institute for Environmental Medicine (IUF) 120-hour Oligodendrocyte Differentiation Assay (NPC5) (AID 2284304; active means hit-call score of the fitted dose curve at least 0.9, where 1 is the maximum;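 further: primary human fetal neural progenitor spheres plated to migrate and differentiate; share of O4-positive cells among Hoechst nuclei found by CNN image analysis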)
Outline: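 Primary human fetal (GW 16-19) neural progenitor spheres (0.3 mm) plated on poly-D-lysine/laminin in N2 differentiation medium, exposed from day 0 for 120 h with half-medium refresh at day 3; O4-positive cells as percent of Hoechst nuclei, CNN-identified, versus DMSO.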

[18] = IUF_NPC2-5_cytotoxicity_72hr: Cytotoxicity Assessment at 72 hours in the Leibniz Research Institute for Environmental Medicine (IUF) Neural Progenitor Cell Migration and Differentiation Assay for Cytotoxicity (NPC2-5) (AID 2284306; active means hit-call score of the fitted dose curve at least 0.9, where 1 is the maximum;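 further: LDH release into supernatant measured by resorufin fluorescence marking membrane damage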)
Outline: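 Membrane integrity loss was scored from fluorescence (RFU) of resorufin generated by LDH in culture supernatant, 72 h after dosing. Differentiating human progenitor spheres received seven serial compound concentrations alongside a solvent control.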

[19] = IUF_NPC2-5_cytotoxicity_120hr: Cytotoxicity Assessment at 120 hours in the Leibniz Research Institute for Environmental Medicine (IUF) Neural Progenitor Cell Migration and Differentiation Assay (NPC2-5) (AID 2284307; active means hit-call score of the fitted dose curve at least 0.9, where 1 is the maximum)
Outline: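 Human fetal neural progenitor spheres (0.3 mm, GW 16-19 cortex) were plated on poly-D-lysine/laminin in N2 differentiation medium and exposed for 120 h, with half-medium refresh at day 3. LDH release into supernatant was read by resorufin fluorescence.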

[20] = IUF_NPC4_neurite_area_120hr: Leibniz Research Institute for Environmental Medicine (IUF) 120-hour Neuronal Morphology Assay for Neurite Area (NPC4) (AID 2284305; active means hit-call score of the fitted dose curve at least 0.9, where 1 is the maximum)
Outline: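 Neurite area is read out as the mean pixel area, excluding nuclei, of skeletonized TUBB3-positive neurons imaged after 120 h. Primary human neural progenitor spheres differentiated on poly-D-lysine/laminin with compound present from day 0. Activity was referenced to DMSO controls.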

C=C[Si](OC(C)=O)(OC(C)=O)OC(C)=O
outcome [1]: inactive
outcome [2]: inactive
outcome [3]: inactive
outcome [4]: inactive
outcome [5]: inactive
outcome [6]: inactive
outcome [7]: inactive
outcome [8]: inactive
outcome [9]: inactive
outcome [10]: inactive

CC1(C)S[C@@H]2[C@H](NC(=O)COc3ccccc3)C(=O)N2[C@H]1C(=O)O
outcome [11]: inactive
outcome [12]: inactive
outcome [13]: inactive
outcome [14]: inactive
outcome [15]: inactive
outcome [16]: inactive
outcome [17]: inactive
outcome [18]: inactive
outcome [19]: inactive

O=C1CCCN1CCO
outcome [1]: inactive
outcome [2]: inactive
outcome [3]: inactive
outcome [4]: inactive
outcome [5]: inactive
outcome [6]: inactive
outcome [7]: inactive
outcome [8]: inactive
outcome [9]: inactive
outcome [10]: inactive

CN1C(=O)N(C)C(O)C1O (centres undefined)
outcome [1]: inactive
outcome [2]: inactive
outcome [3]: inactive
outcome [4]: inactive
outcome [5]: inactive
outcome [6]: inactive
outcome [7]: inactive
outcome [8]: inactive
outcome [9]: inactive
outcome [10]: inactive

O=C(c1ccc(O)cc1)c1ccc(O)cc1O
outcome [1]: inactive
outcome [2]: inactive
outcome [3]: inactive
outcome [4]: inactive
AC50 [5]: 20 µM (active) and 9.6 µM (active)
outcome [6]: inactive
outcome [7]: inactive
outcome [8]: inactive
outcome [9]: inactive
outcome [10]: inactive

Nc1ccc(N)c(Cl)c1
outcome [1]: inactive
AC50 [2]: 5.71 µM (active)
outcome [2]: inactive
outcome [3]: inactive
outcome [4]: inactive
AC50 [5]: 15.2 µM (active) and 7.82 µM (active)
outcome [6]: inactive
AC50 [7]: 28.9 µM (active)
outcome [8]: inactive
AC50 [9]: 28.1 µM (active) and 28.9 µM (active)
AC50 [10]: 4.71 µM (active) and 1.81 µM (active)

Nc1ncn([C@@H]2O[C@H](CO)[C@@H](O)[C@H]2O)c(=O)n1
outcome [11]: inactive
outcome [12]: inactive
outcome [13]: inactive
outcome [14]: inactive
outcome [15]: inactive
outcome [16]: inactive
outcome [20]: inactive
outcome [18]: inactive
outcome [19]: inactive

CCOC(=O)c1ccccc1C(=C1C=C(Br)C(=O)C(Br)=C1)c1cc(Br)c(O)c(Br)c1
AC50 [1]: 3.9 µM (active) and 3.63 µM (active)
AC50 [2]: 7.85 µM (active) and 7.6 µM (active)
outcome [3]: inactive
AC50 [4]: 3.98 µM (active) and 4.84 µM (active)
AC50 [5]: 4.52 µM (active) and 2.5 µM (active)
outcome [6]: inactive
AC50 [7]: 3.51 µM (active) and 3.62 µM (active)
AC50 [8]: 4.29 µM (active) and 4.91 µM (active)
AC50 [9]: 3.49 µM (active) and 3.46 µM (active)
AC50 [10]: 8.66 µM (active) and 7.45 µM (active)

CCCCC(CC)COCC1CO1 (centres undefined)
outcome [1]: inactive
outcome [2]: inactive
outcome [3]: inactive
outcome [4]: inactive
outcome [5]: inactive
outcome [6]: inactive
outcome [7]: inactive
outcome [8]: inactive
outcome [9]: inactive
outcome [10]: inactive

CCO[Si](C)(OCC)OCC
outcome [1]: inactive
outcome [2]: inactive
outcome [3]: inactive
outcome [4]: inactive
outcome [5]: inactive
outcome [6]: inactive
outcome [7]: inactive
outcome [8]: inactive
outcome [9]: inactive
outcome [10]: inactive

CO[Si](OC)(OC)c1ccccc1
outcome [1]: inactive
outcome [2]: inactive
outcome [3]: inactive
outcome [4]: inactive
outcome [5]: inactive
outcome [6]: inactive
outcome [7]: inactive
outcome [8]: inactive
outcome [9]: inactive
outcome [10]: inactive
